697 NFkB inh: inhibitors of PMA/ionomycin-induced NF-kB reporter, 697 cells, primary screen, B-cell NF-kB inhibitor project, cell-based, luminescence, uHTS; 0.33% of 330,000 active; 697 B-cell NF-kB luciferase reporter, 16 h; inhibition, % at 4 µM; AID 435022, 2010; in the data active = inhibition above about 35%
Jurkat NFkB inh: inhibitors of induced NF-kB luciferase reporter, primary screen, TCR NF-kB activation inhibitor project, cell-based, luminescence, uHTS | inhibition, % at 4 µM | 0.53% of 330,000 active | Jurkat, PMA/ionomycin-induced NF-kB luciferase reporter; in the data active = inhibition above about 50%
aSyn UTR inh: MLPCN primary screen, SNCA 5' untranslated region | alpha-synuclein 5'UTR reporter, inhibitor activity | inhibition, % (tested at 7.5 µM) | 0.82% of 300,000 active; in the data active = inhibition above about 60%; inconclusive = no clear call, values can overlap the other calls;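 also: H4 neuroglioblastoma cells stably carrying SNCA 5'UTR luciferase fusion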
Gli-Sufu block: Gli-Sufu pathway antagonists, primary screen, luciferase luminescence, Sufu-KO-LIGHT cells, uHTS. AID 588413, 2011. 0.74% of 340,000 active. inhibition, % at 5 µM. Sufu-KO-LIGHT fibroblasts, Gli luciferase reporter luminescence;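 active = inhibition above about 55%, limit read from the data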
KLF5 inh: KLF5 expression inhibitors, primary screen, DLD-1 cells, luminescence. DLD-1 KLF5 promoter-luciferase reporter. inhibition, % at 5 µM. 0.23% of 290,000 active;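 active = inhibition above a per-plate limit of that plate's mean compound inhibition plus 3 SD, cut at about 60% in these data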;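 also: higher means less KLF5 promoter-driven luciferase light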
Mdm2-MdmX inh: inhibitors of human Mdm2-MdmX association, primary screen, cell-based, luminescence, split luciferase, SaOS-2, uHTS; Protein Mdm4 (Homo sapiens) + E3 ubiquitin-protein ligase Mdm2 (Homo sapiens), …; SaOS-2 split-luciferase Mdm2/MdmX complementation; inhibition, % at 8 µM; 3% of 330,000 active; AID 485346, 2010;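 active = inhibition of at least 50% at 8 µM in the primary screen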
Target sequence (O15151 whole entry, looked up): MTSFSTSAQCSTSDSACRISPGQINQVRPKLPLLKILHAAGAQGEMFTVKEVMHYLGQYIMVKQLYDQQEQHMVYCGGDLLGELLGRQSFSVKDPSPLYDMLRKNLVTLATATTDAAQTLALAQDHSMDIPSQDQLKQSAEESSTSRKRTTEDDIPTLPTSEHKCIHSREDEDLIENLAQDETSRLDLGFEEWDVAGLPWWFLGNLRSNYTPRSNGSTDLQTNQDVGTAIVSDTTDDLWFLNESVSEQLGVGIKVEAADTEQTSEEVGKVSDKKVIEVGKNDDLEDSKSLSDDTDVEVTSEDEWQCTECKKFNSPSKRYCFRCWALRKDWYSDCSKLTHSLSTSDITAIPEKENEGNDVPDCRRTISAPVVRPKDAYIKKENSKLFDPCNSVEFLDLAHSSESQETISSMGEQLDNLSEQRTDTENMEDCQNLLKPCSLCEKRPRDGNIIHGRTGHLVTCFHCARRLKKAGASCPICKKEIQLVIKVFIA
Target sequence (Q00987 whole entry, looked up): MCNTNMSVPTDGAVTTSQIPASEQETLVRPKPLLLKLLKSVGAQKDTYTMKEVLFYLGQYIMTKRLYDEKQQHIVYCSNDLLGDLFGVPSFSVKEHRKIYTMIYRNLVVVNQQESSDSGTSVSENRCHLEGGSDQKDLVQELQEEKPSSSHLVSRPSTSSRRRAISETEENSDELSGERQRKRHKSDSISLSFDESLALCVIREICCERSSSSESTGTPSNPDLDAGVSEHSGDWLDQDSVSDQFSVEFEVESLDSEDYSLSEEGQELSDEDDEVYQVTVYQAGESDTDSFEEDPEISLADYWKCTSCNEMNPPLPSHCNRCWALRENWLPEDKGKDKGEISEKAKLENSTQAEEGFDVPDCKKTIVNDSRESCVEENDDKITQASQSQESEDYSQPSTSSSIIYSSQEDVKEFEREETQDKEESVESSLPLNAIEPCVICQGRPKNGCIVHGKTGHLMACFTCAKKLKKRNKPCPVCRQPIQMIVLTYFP
Each line names hits and unclear results; the compound was inactive in the other large screens. The list is not random: actives were taken first. Their share in the collection is about 4.1%.

C=CCn1c(SCc2c(C)noc2C)nc2sc3c(c2c1=O)CCCCC3	aSyn UTR inh 65
CCCCCCN1C=CC(=C2C(=O)c3ccccc3C2=O)C=C1	aSyn UTR inh 107.4
CCCc1ccc(-c2ccc(F)c(N)c2)nc1	aSyn UTR inh 98.8
Cc1c([N+](=O)[O-])nnn1-c1cc(Cl)cc(Cl)c1	none
CC(C)c1cc(C(C)C)c(S(=O)(=O)N2c3ccccc3[C@]3(Br)C[C@H]4C(=O)N[C@@H](Cc5ccccc5)C(=O)N4[C@H]23)c(C(C)C)c1	aSyn UTR inh 65 (no result: 697 NFkB inh, Jurkat NFkB inh, Gli-Sufu block, KLF5 inh, Mdm2-MdmX inh)
CCOc1ccccc1NC(=O)Cn1nnc(C(=O)NCc2ccc3c(c2)OCO3)c1N	none
Cc1ccc(-c2csc(N/N=C/c3ccco3)n2)cc1	none
C#CCOCCOCCOCCNc1nc(N2CCN(C(=O)CCCCCCCCCCNC(=O)[C@H](CCCCN)n3cc(C[C@@H](C)CC)nn3)CC2)nc(N2CCN(C(=O)CCCCCCCCCCNC(=O)[C@H](CCCCN)n3cc(C[C@@H](C)CC)nn3)CC2)n1	aSyn UTR inh 106.8 (no result: 697 NFkB inh, Jurkat NFkB inh, KLF5 inh, Mdm2-MdmX inh)
Cc1ccc(S(=O)(=O)N(C)C)cc1NC(=S)NC(=O)C12CC3CC(CC(C3)C1)C2	Gli-Sufu block 66
CC(C)c1ccc(/C=C/C2=NNC(=O)CC2)cc1	aSyn UTR inh 87.4
CCN(CC)CCNC(=O)c1ccc2c(=O)n(C3CCCC3)c(=S)[nH]c2c1	Gli-Sufu block 71
O=C(O)Cn1nnc(-c2ccc(OCc3ccccc3)cc2)n1	none (no result: 697 NFkB inh, Jurkat NFkB inh, Mdm2-MdmX inh)
COCC1CCCN(C(=O)c2cc(COc3ccc4ncccc4c3)on2)C1 (stereo not given)	Gli-Sufu block 56
CC(=O)c1sc(NC(=O)C2COc3ccccc3O2)nc1C (stereo not given)	aSyn UTR inh 62
COCCn1c(=N)c(S(=O)(=O)c2ccc(F)cc2)cc2c(=O)n3ccccc3nc21	none
CC[C@@H](C(=O)[C@@H](C)[C@@H](O)[C@H](C)[C@@H]1O[C@@H]([C@@H](CC)C(=O)O)CC[C@@H]1C)[C@H]1O[C@]2(C=C[C@@H](O)[C@]3(CC[C@@](C)([C@H]4CC[C@](O)(CC)[C@H](C)O4)O3)O2)[C@H](C)C[C@@H]1C	Gli-Sufu block 90 (no result: 697 NFkB inh, Jurkat NFkB inh, aSyn UTR inh, KLF5 inh, Mdm2-MdmX inh)
CCNc1ccc(C(=O)OCC(=O)N(Cc2ccccc2)C(C)(C)C)cc1[N+](=O)[O-]	none
O=C(CCc1ccc(O)c(O)c1)NNC(=S)Nc1ccc(Br)cc1Cl	none
Cc1ccc(-n2ncc(C(=O)Nc3cc(Cl)ccc3Cl)c2C2CCNCC2)cc1	none (no result: Gli-Sufu block)
C(=N\NC1=Nc2cccc3cccc1c23)/c1ccccn1	Gli-Sufu block 70 (no result: 697 NFkB inh, Jurkat NFkB inh, Mdm2-MdmX inh)
O=C1/C(=N\S(=O)(=O)c2cccs2)C([n+]2cccc(Cc3ccccc3)c2)=C([O-])c2ccccc21	aSyn UTR inh 85
CC(=O)OCCc1c2ccccc2c(CCCN(C)C)c2ccccc12	aSyn UTR inh 103 (no result: KLF5 inh)
CN(CC(=O)Nc1ccc(F)cc1)C(=O)c1cc(-c2cccs2)nn1-c1ccccc1	none (no result: aSyn UTR inh, KLF5 inh)
O=C(NCC1OCCc2ccccc21)c1ccc(NC(=O)c2ccc(Cl)cc2)cc1 (stereo not given)	aSyn UTR inh 79
COc1ccccc1CNC(=O)CCNS(=O)(=O)c1ccc2[nH]c(=O)oc2c1	Gli-Sufu block 57
CCOC(=O)C1C(C(=O)Nc2cccc(C(F)(F)F)c2)C1C(=O)NC(C)C (stereo not given)	none
COc1ccc(NC(=O)CNc2ccc(C#N)cc2)cc1	none
CC(C)(C)C(=O)N1CCc2cc(-c3csc(N)n3)ccc21	aSyn UTR inh 66
CC(C)N1CC(COc2ccc(Cl)cc2Cl)OC1=O (stereo not given)	none
Cc1ncc([N+](=O)[O-])n1CC(=O)N/N=C/c1ccccc1F	none
COc1ccc(N2C(=O)C3NN=C(C(=O)OCc4ccccc4)C3C2=O)cc1 (stereo not given)	none
Cc1cccc(C(=O)O/N=C/c2c(N3CCOCC3)n(C)c3ccccc23)c1	aSyn UTR inh 72 (no result: Gli-Sufu block)
O=C(COC(=O)c1cc(Br)ccc1Cl)NC1CCCC1	none
N#Cc1c(NC(=O)c2ccccc2)sc2c1CCC2	none
Cc1[nH]c(-c2ccc(F)cc2)cc1C(=O)N1CCN(c2ccccc2F)CC1	none
Cc1ccsc1/C=N/NC(=O)C(N)=O	none
CC1CCN(c2ccc3c(c2)S(=O)(=O)c2cccc(C(=O)NC4CCCCC4)c2C3=O)CC1	none (no result: aSyn UTR inh, KLF5 inh)
COc1ccc(S(=O)(=O)N2CCCC(N(C)CCc3ccccc3)C2)cc1OC (stereo not given)	none
Cc1[nH][nH]c(=O)c1C(c1c(C)[nH][nH]c1=O)c1cn(Cc2ccc(Cl)c(Cl)c2)c2ccccc12	aSyn UTR inh 90 (no result: 697 NFkB inh, Jurkat NFkB inh, Mdm2-MdmX inh)
OC1(c2ccc(Cl)cc2)CCN(Cc2cn[nH]c2-c2ccc(F)cc2)CC1	aSyn UTR inh inconclusive
O=c1c2c(nc3c(-c4ccc(Cl)cc4)c[nH]n13)CCCC2	aSyn UTR inh 66
Cc1onc(-c2c(Cl)cccc2Cl)c1C(=O)Nc1nc(C(C)(C)C)cs1	aSyn UTR inh 79.6
CC1CCCN(CCCNC(=O)c2ccc3c(c2)N(Cc2ccc(F)cc2)C(=O)c2ccccc2S3=O)C1 (stereo not given)	Gli-Sufu block 65.7
C/C(=N\NC(=O)c1ccccc1)c1nc2ccccc2n1C	aSyn UTR inh 62
COc1cc(NC(C)=O)ccc1-c1cc2ccccc2oc1=O	none
Cc1ccc(CN2C(=O)/C(=C\c3ccc(C(=O)NCc4cccnc4)cc3)Oc3ccccc32)cc1	aSyn UTR inh 101.5 (no result: Gli-Sufu block)
O=C(CCc1nnc(CCc2c[nH]c3ccccc23)o1)NC1CCC1	none
COc1ccc(-c2nnc(SCC(=O)O)n2Cc2ccccc2)cc1	none
CN(C(=O)c1ccc(Br)o1)C1CCCCC1	none
Cc1csc(N/N=C/c2ccccn2)n1	aSyn UTR inh 69
CCCOC(c1ccccc1)(c1ccc(C(F)(F)F)cc1)C(Oc1nc(C)cc(C)n1)C(=O)O (stereo not given)	aSyn UTR inh inconclusive, KLF5 inh 70
Cc1ccc2oc(-c3cccc(NC(=O)Cn4cnc5c(=O)n(C)c(=O)n(C)c54)c3)nc2c1	none (no result: Gli-Sufu block)
O=C(NCCNC(=O)c1ccccc1Br)c1cccnc1	none
O=C(N/N=C/c1ccc([N+](=O)[O-])s1)c1ccccc1	aSyn UTR inh 67.5
O=[N+]([O-])c1cccc(/C=N/NC2=NCCCCC2)c1	none
CC1CCN(c2nc(-c3cccnc3)nc3scc(-c4ccccc4)c23)CC1	none
COc1ccc(O)c(/C=N/NC(=O)c2c(C)nnn2-c2nonc2N)c1	aSyn UTR inh 64
CCC1=Nc2cc(C(=O)NCCCOC)ccc2Sc2ccccc21	aSyn UTR inh 74
O=C(O)COc1ccccc1C(Nc1cccnc1)c1cc(Cl)c2cccnc2c1O (stereo not given)	none
C[n+]1c2n(c3ccccc31)N=C(c1ccc(Br)cc1)CS2	Gli-Sufu block 67.8
COC(=O)c1ccccc1NC(=O)C12CC3CC(C1)CC(n1cnc(Cl)n1)(C3)C2	none

Screening results deposited in PubChem by several laboratories.
